Bioassay records as filed in PubChem BioAssay.
Lamin A splicing = qHTS Assay for Modulators of Lamin A Splicing; HeLa LMNA splicing GFP/RFP minigene ratio, 48 h; Potency, µM (top dose mostly 46.1 µM), for the others: at the top dose ratio change, negative = inhibition, usual class: inhibitors; 200,000 tested, 0.01% active; active means well fitted inhibition curve with a large enough effect in the signal ratio, with a control signal flat, not every such curve was filed as active; inconclusive means small, poorly fitted or top-dose-only effect, or effect the other way, or a change in a side signal; the % refers to the signal ratio; further: potency means the concentration at half of the fitted maximal effect; on the % scale 0 is the no-effect control and ±100 the full control effect
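S3 HeLa cells stably expressing lamin A-EGFP splicing minigene plus DsRed2, 600 cells/well, 48 h compound exposure at 37C. Laser-scanning cytometry; analysed as GFP (500-530 nm)/RFP (575-640 nm) total intensity ratio; 0.5% DMSO vehicle.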
G9a block = qHTS Assay for Inhibitors of Histone Lysine Methyltransferase G9a; Histone-lysine N-methyltransferase EHMT2 (Homo sapiens), Q96KQ7; G9a H3K9 monomethylation, AlphaScreen, 2 h; Potency, µM (titrated, usually from 102 µM), for inactives: at the highest dose activity, negative = inhibition, usual class: inhibitors; 350,000 tested, 8.8% active; AID 504332, 2011; further: potency means the concentration at half of the fitted maximal effect; on the % scale 0 is the no-effect control and ±100 the full control effect; nearly all actives have a fitted effect of over 75% in size
Target sequence (Q96KQ7 913-1193 limits assumed): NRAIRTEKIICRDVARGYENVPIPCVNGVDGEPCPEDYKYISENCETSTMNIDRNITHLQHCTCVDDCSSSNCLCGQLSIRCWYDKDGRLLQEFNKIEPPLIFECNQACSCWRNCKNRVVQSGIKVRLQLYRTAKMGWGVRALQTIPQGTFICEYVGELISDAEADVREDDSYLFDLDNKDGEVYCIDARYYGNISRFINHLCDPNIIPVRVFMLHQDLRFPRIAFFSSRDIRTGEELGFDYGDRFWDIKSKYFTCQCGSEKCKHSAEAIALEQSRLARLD
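AlphaScreen read-out: biotin-H3K9 peptide (500 nM) methylation by 20 nM enzyme with 20 uM SAM, 2 h at room temperature after 15 min compound preincubation; anti-monomethyl H3K9 antibody plus donor/acceptor beads, 10 min dark.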
miR-21 act = qHTS Assay for Modulators of miRNAs and/orActivators of miR-21; HeLa miR-21 FLuc reporter, luciferase, 48 h; Potency, µM (highest dose often 38.3 µM), inactives show at the top dose activity change, positive = activation, usual class: activators; 340,000 tested, under 10 active;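 further: % of control where 0% means no effect; miR-21 action dims this reporter so a rising signal means less miR-21 action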
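HeLa cells endogenously expressing miR-21, stably carrying CMV-driven firefly luciferase with a downstream miR-21 binding site, 2000 cells/well. Titrations up to approximately 40 uM, 48 hours; luciferase luminescence read.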
ALDH1A1 block = qHTS Assay for Inhibitors of Aldehyde Dehydrogenase 1 (ALDH1A1); Aldehyde dehydrogenase 1A1 (Homo sapiens), P00352; Purified ALDH1A1, NADH fluorescence, propionaldehyde substrate; Potency, µM (series often up to 75.3 µM), inactives show at the top dose activity, negative = inhibition, usual class: inhibitors; 220,000 tested, 7.3% active; AID 1030, 2008; active means well fitted inhibition curve with a large enough effect, not every such curve was filed as active; inconclusive means small, poorly fitted or top-dose-only effect, or another doubt; inactive means no such curve, though single readings can be large or run the other way;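 further: potency means the concentration at half of the fitted maximal effect; plate controls were no enzyme wells and a reference inhibitor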
JMJD2E inh = qHTS Assay for Inhibitors of Human Jumonji Domain Containing 2E (JMJD2E) | Lysine-specific demethylase 4E (Homo sapiens), B2RXH2 | Potency, µM (series often up to 57.1 µM), for the others: at the highest dose activity change, negative = inhibition, usual class: inhibitors | JMJD2E catalytic domain, FDH-coupled NADH fluorescence (FDH is formaldehyde dehydrogenase) | 230,000 tested, 1.6% active; active means well fitted inhibition curve with a large enough effect, not every such curve was filed as active; inconclusive means small, poorly fitted or top-dose-only effect, or another doubt; inactive means no such curve, though single readings can be large or run the other way;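 further: potency means the concentration at half of the fitted maximal effect; 0% = wells with enzyme and -100% = buffer wells without enzyme; nearly all actives have a fitted effect of over 50% in size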
Sfp PPTase inh = qHTS Assay for Inhibitors of Bacillus subtilis Sfp phosphopantetheinyl transferase (PPTase); Potency, µM, for inactives: largest response in the series, negative = inhibition, usual class: inhibitors; 310,000 tested, 3.5% active; AID 1490, 2009; Biochemical Sfp PPTase activity, qHTS; 4'-phosphopantetheinyl transferase ffp (Bacillus subtilis), Q9F4F7;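 further: the enzyme is Sfp with the accession as filed and its product quenches rhodamine fluorescence; potency means the concentration at half of the fitted maximal effect; 0% = enzyme reaction without inhibitor and -100% = no enzyme wells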
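Fluorescence-quenching assay: 15 nM Sfp-PPTase preincubated 15 min at room temperature with compound, then 5 uM rhodamine-CoA and 12.5 uM BHQ-2-labelled YbbR peptide added. Fluorescence (ex 525/em 598 nm) read at start and after 30 min; difference gives rate.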
* = called active by the depositor; ? = inconclusive; . = no result given; [ ] = dose if it differs, or a comment. The list is not random: actives were taken first. Their share in the collection is about 13%. Unless noted, the call rests on the fitted dose curve; in most records, active means well fitted curve in the direction sought with a large enough effect; inconclusive means small, poorly fitted or top-dose-only effect, or another doubt; inactive means no such curve, though single readings can be large; an effect the other way counts as inactive or inconclusive.

SMILES	Lamin A splicing	G9a block	miR-21 act	ALDH1A1 block	JMJD2E inh	Sfp PPTase inh
Cc1ccc(C23CC4CC(CC(NC(=O)NCCN(C)C)(C4)C2)C3)cc1	-5%	?	-6%	1%	6%	-11%
COc1ccc(Nc2ncc3c(n2)CCN(Cc2ccc(Br)s2)C3)c(OC)c1	-19%[46 µM]	13µM*	-1%	.	.	.
Cc1sc(/C=C2\C(=O)ON=C2c2ccccc2)cc1Br	-15%	13%[59 µM]	-1%	0%	11%	11%
CCC(=O)N1CCc2cc(CNC(=O)c3ccc(F)cc3)ccc21	21%[46 µM]	7%[59 µM]	-35%	.	.	.
O=C(O)C1Cc2c([nH]c3ccccc23)C(c2ccc3c(c2)OCO3)N1 (stereo not drawn)	-2%	35µM*	-7%	7%	?	-9%
Cc1nc2sc(C(c3ccco3)N3CCC(C)CC3)c(O)n2n1 (stereo not drawn)	-1%	?	-6%	?	-2%	16µM*
O=[N+]([O-])c1cccc(NC(=S)N2CCOCC2)c1	10%[46 µM]	-3%	-6%	9%	-3%	11%
CC1CCN(C2CC(=O)N(c3ccccc3)C2=O)CC1 (stereo not drawn)	5%[46 µM]	28µM*	-1%	28µM*	3%	-14%
CSc1ccc(S(=O)(=O)NCC(=O)OCC(=O)N2CCCCC2C)cc1[N+](=O)[O-] (stereo not drawn)	.	-29%	.	.	.	.
C=CCN1C(=O)/C(=C/C=C2/N(CC)c3ccc(S(=O)(=O)N(C)C)cc3N2CC)SC1=S	17%[9.22 µM]	?	4%	2.8µM*	3%	?
O=c1c(S(=O)(=O)c2ccc(Cl)cc2)cn(Cc2ccc(F)cc2)c2ccc(F)cc12	.	-9%[59 µM]	8%	.	.	.
COc1cccc(C(=O)NCCS(=O)(=O)N2CCCC2)c1	.	32µM*	.	.	.	.
N#Cc1ccccc1Cn1c(=O)n(Cc2ccc(C(=O)NCc3ccco3)cc2)c(=O)c2sccc21	13%	?	-13%	25µM*	?	-9%
CC12CCC(C/C1=N\N=C1\NC(=O)/C(=C\c3cccc(Br)c3)S1)C2(C)C (stereo not drawn)	?	1.3µM*	-9%	-12%	11%	2%
CCCN(Cc1cc2cccc(C)c2[nH]c1=O)C(=O)c1cccc(Cl)c1	.	-10%[59 µM]	2%	.	.	.
COCCCNC(=S)Nc1cc(C)c(C)cc1C	.	?	-1%	.	9%	21%
COc1ccc(CNS(=O)(=O)c2cn(C)c(=O)n(C)c2=O)cc1	.	.	1%	.	.	8%
COC(=O)c1ccccc1NC=C1C(=O)OC2(CCCCC2)OC1=O	0%	17%[59 µM]	-2%	?	?	2%
Cc1ccn2c(-c3csc(NCc4ccccc4)n3)c(C)nc2c1	?	5µM*	?	?	?	?
CC1(C)Cc2c(c(-c3ccco3)nc3sc4c(NCCO)ncnc4c23)CO1	.	?	-17%	?	?	50µM*
COc1ccc(C(=O)/C(=C/O)N=Nc2ccc(F)cc2)cc1	?	?	29%	4µM*	8%	-4%
CCC(C)NC(=O)c1c(N)n(/N=C/c2ccccn2)c2nc3ccccc3nc12 (stereo not drawn)	-2%	50µM*	-6%	?	?	10µM*
Cc1nnc(NC2=NCCC2)o1	1%	9%[12.7 µM]	2%	?	-9%	?
COc1ccc(C2=C/C(=C\c3ccccc3OC(C)=O)C(=O)O2)cc1	.	.	-13%	.	.	-6%
COc1ccc(C2SCCN2C(=S)Nc2ccc(F)cc2)cc1 (stereo not drawn)	?	40µM*	-5%	?	?	-9%
CC(=O)Nc1ccccc1OCC(=O)NC1CCCCC1C (stereo not drawn)	.	-5%[2.33 µM]	.	.	.	.
